We go through 48 compounds from PubChem BioAssay AID1851 (National Center for Advancing Translational Sciences (NCATS), 2009).

Each structure is given as a SMILES string. The campaign covered roughly 16,000 compounds. About 5,700 (36%) were called active. Another 24% or so got no clear call; they are omitted. The call rests on the fitted dose curve; in most records, active means well fitted curve in the direction sought with a large enough effect; inconclusive means small, poorly fitted or top-dose-only effect, or effect the other way; inactive means no such curve, though single readings can be large or run the other way. The list shows a part of the results.
On the % scale 0 is the no-effect control and ±100 the full control effect.

In this experiment the target is Cytochrome P450 1A2 (Homo sapiens) (UniProt P05177). Description: Cytochrome panel assay with activity outcomes. Particulars: recombinant CYP, pro-luciferin dealkylation, luminescence, p450-cyp1a2; series mostly up to 57.1 µM; activity, negative = inhibition: at the top concentration.
Sequence of Cytochrome P450 1A2 (Homo sapiens) (P05177 whole entry, looked up): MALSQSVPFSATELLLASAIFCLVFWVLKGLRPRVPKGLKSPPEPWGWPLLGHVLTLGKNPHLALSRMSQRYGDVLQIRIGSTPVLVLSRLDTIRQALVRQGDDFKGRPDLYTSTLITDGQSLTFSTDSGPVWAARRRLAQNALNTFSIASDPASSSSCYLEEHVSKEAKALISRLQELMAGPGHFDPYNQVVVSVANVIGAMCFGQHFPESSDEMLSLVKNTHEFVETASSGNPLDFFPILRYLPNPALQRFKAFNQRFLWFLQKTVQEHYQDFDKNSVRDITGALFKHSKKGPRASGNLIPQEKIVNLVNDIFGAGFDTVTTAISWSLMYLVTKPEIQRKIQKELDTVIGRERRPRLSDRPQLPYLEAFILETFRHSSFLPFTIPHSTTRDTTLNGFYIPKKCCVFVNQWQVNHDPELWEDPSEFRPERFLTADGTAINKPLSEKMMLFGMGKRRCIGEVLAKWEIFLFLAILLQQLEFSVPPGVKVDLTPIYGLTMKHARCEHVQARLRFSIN
On to `CCc1cc2c(nc1CC)CCN(CC/C(C)=N/OC[C@@H](C)[C@H](OCc1ccccc1)C(C)C)C2`, for which the activity, negative = inhibition is -7.21% [at 11.4 µM] (inactive).

For the compound `COc1ccc(C2C(C#N)=C(N)Oc3n[nH]c(C)c32)cc1CN1CCN(c2ccc(F)cc2)CC1` (stereo not drawn), the “activity, negative = inhibition” value was -23.9% (inactive).

For `Cc1ccc(CNC(=O)CCc2c(C)nc3ncnn3c2C)cc1`, the “activity, negative = inhibition” value is -10.8% (inactive).

Turning to `Cc1onc(-c2ccccc2Cl)c1C(=O)NCC(=O)O`, the “activity, negative = inhibition” value is -11.5% (inactive).

Turning to `CN(Cc1ccco1)c1cc(-c2ccoc2)ncn1`, the “activity, negative = inhibition” value is -19.3% (inactive).

As for `CN(Cc1ccccc1)c1nc(-c2ccc([N+](=O)[O-])cc2)nc2ccccc12`, the concentration at half-maximal activity (AC50) was 1.58 µM (active).

As to `O=c1c(-c2nnc(SCc3ccc(Cl)c(Cl)c3)o2)cccn1Cc1ccccc1`, the “activity, negative = inhibition” value is -26.4% (inactive).

For `CN(C)C(=O)c1ccc(-c2cncnc2-n2ccnc2)cc1`, the concentration at half-maximal activity (AC50) was 20 µM (active).

With `CN(C)c1ncc2nc(-c3ccccc3)c(=O)n(CCC#N)c2n1`, the concentration at half-maximal activity (AC50) is 1.58 µM (active).

As to `COC(=O)CNC(=O)CN1C(=O)N(c2ccccc2)C(N(O)C(=O)Nc2ccccc2)C1(C)C` (stereo not drawn), the “activity, negative = inhibition” value is -12.4% (inactive).

Take `COc1ccccc1CNc1ncnc2ccc(-c3cccnc3)cc12`: the concentration at half-maximal activity (AC50) is 0.316 µM (active).

Take `COc1ccc(C(=O)Nc2ccc(S(=O)(=O)N3CCOCC3)cc2)cc1OC`: the “activity, negative = inhibition” value is 7.02% (inactive).

Take `CC(C)[C@]1(Cl)CC[C@@H]2[C@]3(C)CCC[C@@](C)(C(=O)O)[C@H]3C[C@H](Cl)[C@@]2(Cl)[C@H]1Cl`: the activity, negative = inhibition is -13% [at 11.4 µM] (inactive).

Turning to `Cc1ccc(S(=O)(=O)NC(CC(C)C)C(=O)Oc2ccc3c4c(c(=O)oc3c2)CCC4)cc1` (stereo not drawn), the half-maximal activity concentration (AC50) is 3.98 µM (active).

`O=C(O)Cc1cc2ccccc2nc1C(=O)O`: the “activity, negative = inhibition” value was -19.6% (inactive).

For the compound `C1CNCCOCCNCCN1`, the “activity, negative = inhibition” value is -0.3% (inactive).

With `COc1ccc2[nH]cc(CCNc3ccnc(-c4cccc(NS(C)(=O)=O)c4)n3)c2c1`, the concentration at half-maximal activity (AC50) is 1.58 µM (active).

For `Cc1nc2ccc3nc(NC(=O)c4ccc(S(=O)(=O)N5CCOCC5)cc4)sc3c2s1`, the “activity, negative = inhibition” value was -11.7% (inactive).

In the case of `CC1(C)CC(NC(=O)c2ccc3c(c2)OCO3)CC(C)(C)N1`, the “activity, negative = inhibition” value was -25.9% (inactive).

For `Cc1cc(C(=O)O)c(=O)[nH]c1C`, the “activity, negative = inhibition” value was -11.4% (inactive).

As for `CCCOc1ccc(-c2nc(N)n[nH]2)cc1`, the AC50 was 15.8 µM (active).

`Clc1ccc(-n2nnnc2CN2CCOCC2)cc1`: the concentration at half-maximal activity (AC50) is 7.08 µM (active).

`CCc1ccc(N2CC(C)Cn3c2nc2c3c(=O)n(CCN3CCOCC3)c(=O)n2C)cc1` (stereo not drawn): the “activity, negative = inhibition” value was -20.6% (inactive).

On to `COc1ccc(O[C@H]2C=C[C@@H](c3ccccc3)O[C@@H]2CO/N=C(\C)CCN2CCc3nc(-c4ccccc4)c(-c4ccccc4)cc3C2)cc1`, for which the activity, negative = inhibition was -6.98% [at 11.4 µM] (inactive).

As to `Cc1csc(NC(=O)CNS(=O)(=O)c2cccs2)n1`, the AC50 is 12.6 µM (active).

For the compound `O=C1C2C3C=CC(C2C(=O)N1CN1CCOCC1)C1C2C(=O)N(CN4CCOCC4)C(=O)C2C31` (stereo not drawn), the activity, negative = inhibition was -7.11% [at 11.4 µM] (inactive).

In the case of `Cc1ccnc(NS(=O)(=O)c2ccc(N=[N+]=[N-])cc2)n1`, the activity, negative = inhibition was -6.01% [at 11.4 µM] (inactive).

In the case of `C/C(=N\Nc1nc(N)cc(Cl)n1)c1cccc([N+](=O)[O-])c1`, the AC50 is 11.2 µM (active).

On to `CN(CCc1ccccn1)Cc1ccc(Cl)cc1Cl`, for which the AC50 is 7.08 µM (active).

In the case of `C=CCN(CC=C)C(=O)C(=O)c1cc(C)n(-c2ccc([N+](=O)[O-])cc2)c1C`, the “activity, negative = inhibition” value was -5.98% (inactive).

In the case of `CN(C)Cc1ccccc1-c1nccc(Nc2ccc(F)cc2)n1`, the AC50 is 3.16 µM (active).

Turning to `CCOC(=O)CSc1n[nH]c(NC(=O)c2cccc(C)c2)n1`, the AC50 is 15.8 µM (active).

Take `CCNc1ncc2nc(C)c(=O)n(C)c2n1`: the AC50 was 5.01 µM (active).

With `CCOCc1cnc(C)nc1NCC(=O)c1c(C)[nH]c2ccccc12`, the “activity, negative = inhibition” value was 9.26% (inactive).

In the case of `CCC(=O)Nc1ccccc1C(=O)OCC(=O)c1cccc2ccccc12`, the AC50 was 2.51 µM (active).

Take `CC(=O)Nc1ccc(NCN2C(=O)C3C4CCC(C4)C3C2=O)cc1` (stereo not drawn): the “activity, negative = inhibition” value is 10.1% (inactive).

Turning to `Cn1cc(/C=N/n2cnc3sc4c(c3c2=O)CCCC4)c2ccccc21`, the AC50 is 14.1 µM (active).

Turning to `O=C(NCc1ccc(F)cc1)C1CCN(S(=O)(=O)N2CCCCC2)CC1`, the “activity, negative = inhibition” value is -2.81% (inactive).

Regarding `COC(=O)[C@@]1(Cc2ccc(OC)cc2)[C@@H]2C(=CC(=O)[C@H]2CC(=O)C(=O)N(C)C)CN1C(=O)c1ccccc1`, the “activity, negative = inhibition” value was 1.41% (inactive).

With `CS(=O)(=O)c1ccc(-c2cc(Br)sc2-c2ccc(F)cc2)cc1`, the AC50 is 0.398 µM (active).

For the compound `O=C(c1ccco1)N1CCC2(CC1)CN(C(c1ccccc1)c1ccccc1)C2`, the “activity, negative = inhibition” value is -18.6% (inactive).

With `CC(CC(=O)O)(CC(=O)O)C(=O)O`, the activity, negative = inhibition was -5.85% [at 11.4 µM] (inactive).

`NNc1nncc2ccccc12`: the AC50 is 1 µM (active).

Regarding `N#Cc1cccc(-c2cncnc2NCc2ccccc2)c1`, the half-maximal activity concentration (AC50) was 5.01 µM (active).

`COC(=O)c1cc(OC)c(OC)cc1NC(=O)CSc1ccccc1`: the AC50 is 1.78 µM (active).

On to `CN=C1S/C(=C\c2ccc(Sc3ccc(Cl)cc3)o2)C(=O)N1C`, for which the AC50 is 3.55 µM (active).

As to `Cc1noc(C)c1C(=O)N1CCC[C@@]2(CCN(C(=O)Nc3cccc(F)c3)C2)C1`, the “activity, negative = inhibition” value was -14.5% (inactive).

Take `O=C1OCCC1Sc1nnc(-c2ccc(O)cc2)o1` (stereo not drawn): the AC50 was 2.24 µM (active).
